About 8,800 targets were measured; listed, in parts, are those with a hit and a random draw of the rest. About 0.5% of all pairs of compound and target were hits.
How the values were obtained:
Test in all cases: log2 fold change, soluble protein after heating vs DMSO (PISA); higher = thermal stabilisation; K562 lysate, 10 uM; active = over 0.2 and 3.5 SD of the protein, either way, in both replicates (recomputed)
ibrutinib = compound: C=CC(=O)N1CCC[C@@H](n2nc(-c3ccc(Oc4ccccc4)cc3)c3c(N)ncnc32)C1 [ibrutinib]
Outline: (§1)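 Pellets of K562 cells were dounce-homogenised in PBS pH 7.4 with 1 mM MgCl2, and the crude extract was held at 1 mg/mL protein for a 30 min treatment with 10 μM compound. Aliquots were heated for 3 min over 48°C-58°C and pooled before NP-40 was added to 0.5% at 4°C. The supernatant from 21,000xg for 90 min was quantified by TMTpro 16plex LC-MS/MS with channel sums equalised. Values are reported from duplicates as log-two fold change in thermal stability relative to solvent controls.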

[1] = compound: CC(=O)c1cnc2ccc(-c3cc(Cl)c(O)c(Cl)c3)nc2c1N[C@H]1CC[C@H](CN(C)C)CC1
Outline: as §1

ralimetinib = compound: CC(C)(C)Cn1c(N)nc2ccc(-c3[nH]c(C(C)(C)C)nc3-c3ccc(F)cc3)nc21 [ralimetinib]
Outline: as §1

[2] = compound: CC(C)(O)CC(=O)NCCn1ccc2ncnc(Nc3ccc(Oc4cccc(C(F)(F)F)c4)c(Cl)c3)c21
Outline: as §1

[3] = compound: CC(C)C1=C2N=C(C=C(N2N=C1)NCC3=CC=CC=C3)NCCCCCCN
Outline: as §1

[4] = compound: CC1=C(C(CC(=O)N1)C2=CC=C(C=C2)C(F)(F)F)C(=O)NC3=C(C=C4C(=C3)C=NN4)F
Outline: as §1

[5] = compound: CC1=C(C2=C(C=C1)C(=O)C3=CC=CC=C3N2CCCN)C
Outline: as §1

[6] = compound: CC1=C(C=C(C=C1)NC(=O)C2=CC(=CC=C2)C(C)(C)C#N)NC3=CC4=C(C=C3)N=CN(C4=O)C
Outline: as §1

[7] = compound: CC1=C(C=C(C=C1)NC(=O)C2=CC(=CC=C2)N(C)C)NC(=O)C3=CC=C(C=C3)O
Outline: as §1

[8] = compound: CC1=CC=C(C=C1)SC2=C3C=C(SC3=CN=C2)C(=O)N
Outline: as §1

Measured: log2 fold change

SNW1 (UniProt Q13573)
inactive: ibrutinib 0.01 | [1] 0.001 | ralimetinib -0.005 | [2] -0.007 | [3] 0.014 | [4] 0.007 | [5] -0.045 | [6] 0.016 | [7] -0.004 | [8] 0.015

SLC30A6 isoform 2 (UniProt Q6NXT4)
Sequence of UniProt Q6NXT4 (Q6NXT4 whole entry, looked up): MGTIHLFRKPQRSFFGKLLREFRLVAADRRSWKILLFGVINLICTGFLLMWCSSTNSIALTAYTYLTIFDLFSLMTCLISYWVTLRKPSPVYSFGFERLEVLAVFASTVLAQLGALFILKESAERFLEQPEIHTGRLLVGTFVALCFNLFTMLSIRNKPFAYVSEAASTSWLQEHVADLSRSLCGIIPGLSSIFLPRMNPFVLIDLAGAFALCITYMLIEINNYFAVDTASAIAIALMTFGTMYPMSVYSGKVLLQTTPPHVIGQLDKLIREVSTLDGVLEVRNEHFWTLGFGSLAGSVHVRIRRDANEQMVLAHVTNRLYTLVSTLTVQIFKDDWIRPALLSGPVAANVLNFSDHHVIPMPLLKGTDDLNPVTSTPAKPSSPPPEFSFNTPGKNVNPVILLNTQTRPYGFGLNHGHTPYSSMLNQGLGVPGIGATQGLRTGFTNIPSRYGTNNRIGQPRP
inactive: ibrutinib 0.052 | [1] -0.019 | ralimetinib -0.013 | [2] -0.016 | [3] -0.023 | [4] 0.047 | [6] -0.022 | [7] 0.053 | [8] 0.011

SNUPN (UniProt O95149)
inactive: ibrutinib -0.072 | [1] 0.001 | ralimetinib -0.008 | [2] -0.068 | [3] -0.116 | [4] -0.065 | [6] 0.001 | [7] -0.036 | [8] 0.027

SLC25A44 (UniProt Q96H78)
Sequence of UniProt Q96H78 (Q96H78 whole entry, looked up): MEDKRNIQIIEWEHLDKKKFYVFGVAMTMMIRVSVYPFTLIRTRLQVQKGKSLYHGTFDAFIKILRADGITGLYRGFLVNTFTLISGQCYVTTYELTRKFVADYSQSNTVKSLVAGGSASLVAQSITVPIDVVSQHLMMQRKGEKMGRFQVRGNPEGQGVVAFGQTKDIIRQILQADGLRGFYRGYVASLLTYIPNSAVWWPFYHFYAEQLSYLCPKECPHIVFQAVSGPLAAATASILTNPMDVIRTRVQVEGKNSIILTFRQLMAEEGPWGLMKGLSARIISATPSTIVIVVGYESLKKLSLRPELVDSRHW
inactive: ibrutinib -0.006 | [1] 0.002 | ralimetinib 0.065 | [2] -0.322 | [3] -0.031 | [5] -0.017 | [6] 0.038 | [7] -0.118 | [8] 0.002

TARBP2 (UniProt Q15633)
inactive: ibrutinib -0.013 | [1] 0 | ralimetinib -0.025 | [2] -0.042 | [3] 0.013 | [4] 0.074 | [5] -0.002 | [6] 0.029 | [7] 0.062 | [8] -0.015

SLC25A32 (UniProt Q9H2D1)
inactive: ibrutinib 0.029 | [1] 0.005 | ralimetinib 0.006 | [2] -0.017 | [3] -0.017 | [4] -0.03 | [5] -0.031 | [6] 0.048 | [7] -0.021 | [8] -0.007

SH3BGRL2 (UniProt Q9UJC5)
Sequence of UniProt Q9UJC5 (Q9UJC5 whole entry, looked up): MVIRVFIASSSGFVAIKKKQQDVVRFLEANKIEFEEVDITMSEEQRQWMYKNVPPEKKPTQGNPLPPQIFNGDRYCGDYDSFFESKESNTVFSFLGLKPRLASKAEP
inactive: ibrutinib -0.014 | [1] 0.027 | ralimetinib 0.006 | [2] -0.014 | [3] 0.035 | [4] 0.03 | [5] -0.004 | [6] 0.036 | [7] -0.072 | [8] 0.053

SMAP2 (UniProt Q8WU79)
active: [6] -0.286
inactive: ibrutinib -0.008 | [1] -0.008 | ralimetinib -0.015 | [2] -0.01 | [3] 0.024 | [4] 0.034 | [5] 0.019 | [7] -0.015 | [8] 0.002

SMIM1 (UniProt B2RUZ4)
Sequence of UniProt B2RUZ4 (B2RUZ4 whole entry, looked up): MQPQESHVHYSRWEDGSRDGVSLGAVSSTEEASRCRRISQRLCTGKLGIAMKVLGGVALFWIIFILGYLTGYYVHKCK
inactive: ibrutinib 0.018 | [1] 0.005 | ralimetinib 0.054 | [2] 0.036 | [3] 0.081 | [4] -0.132 | [6] -0.042 | [7] -0.021 | [8] 0.058

STN1 (UniProt Q9H668)
inactive: ibrutinib 0.133 | [1] -0.187 | ralimetinib 0.151 | [2] -0.071 | [3] -0.056 | [4] 0.106 | [6] -0.016 | [7] 0.051 | [8] 0.035

SLC39A13 (UniProt Q96H72)
inactive: ralimetinib 0.004 | [2] -0.137 | [3] -0.003 | [7] 0.25

SLCO4A1 (UniProt Q96BD0)
inactive: ibrutinib 0.081 | [4] 0.115

SPA17 (UniProt Q15506)
Sequence of UniProt Q15506 (Q15506 whole entry, looked up): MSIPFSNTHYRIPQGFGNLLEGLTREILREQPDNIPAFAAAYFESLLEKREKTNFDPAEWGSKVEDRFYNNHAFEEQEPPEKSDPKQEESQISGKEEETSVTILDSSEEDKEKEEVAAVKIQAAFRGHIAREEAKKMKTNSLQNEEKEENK
inactive: ibrutinib 0.056 | [1] 0.028 | ralimetinib 0.006 | [2] -0.098 | [5] 0.051 | [6] -0.053 | [7] 0.026 | [8] -0.058

SLC12A6 isoform 2 (UniProt Q9UHW9)
Sequence of UniProt Q9UHW9 (Q9UHW9 whole entry, looked up): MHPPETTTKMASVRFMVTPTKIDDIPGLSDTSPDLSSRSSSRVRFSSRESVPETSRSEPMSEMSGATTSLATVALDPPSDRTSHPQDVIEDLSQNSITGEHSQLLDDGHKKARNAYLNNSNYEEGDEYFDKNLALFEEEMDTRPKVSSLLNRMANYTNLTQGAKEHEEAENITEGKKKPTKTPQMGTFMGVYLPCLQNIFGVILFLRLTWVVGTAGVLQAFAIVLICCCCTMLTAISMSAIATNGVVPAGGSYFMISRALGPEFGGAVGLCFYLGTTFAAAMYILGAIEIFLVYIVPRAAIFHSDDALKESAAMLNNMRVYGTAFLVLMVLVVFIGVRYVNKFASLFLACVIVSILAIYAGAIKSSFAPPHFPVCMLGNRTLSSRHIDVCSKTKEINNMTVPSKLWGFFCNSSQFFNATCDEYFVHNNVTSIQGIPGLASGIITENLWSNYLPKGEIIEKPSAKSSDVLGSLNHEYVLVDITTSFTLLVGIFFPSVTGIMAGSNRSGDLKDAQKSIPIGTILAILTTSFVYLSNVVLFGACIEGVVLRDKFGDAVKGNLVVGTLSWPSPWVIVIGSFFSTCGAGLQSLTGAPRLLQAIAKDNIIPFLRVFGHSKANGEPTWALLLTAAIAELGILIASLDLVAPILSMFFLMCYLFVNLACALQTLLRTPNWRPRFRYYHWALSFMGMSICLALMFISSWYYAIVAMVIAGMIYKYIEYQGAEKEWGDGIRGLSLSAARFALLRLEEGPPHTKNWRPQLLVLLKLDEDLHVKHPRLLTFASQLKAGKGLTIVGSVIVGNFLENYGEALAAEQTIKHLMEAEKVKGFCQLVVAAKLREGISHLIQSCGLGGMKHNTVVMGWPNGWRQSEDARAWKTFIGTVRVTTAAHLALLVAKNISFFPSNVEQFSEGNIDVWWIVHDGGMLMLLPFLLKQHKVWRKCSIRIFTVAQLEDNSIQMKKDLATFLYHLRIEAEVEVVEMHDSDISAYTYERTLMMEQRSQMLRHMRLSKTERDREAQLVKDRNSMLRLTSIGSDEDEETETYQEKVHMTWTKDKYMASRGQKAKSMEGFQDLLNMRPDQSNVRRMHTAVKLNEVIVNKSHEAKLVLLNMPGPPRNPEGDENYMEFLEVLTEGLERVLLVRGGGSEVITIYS
inactive: [1] 0.016 | ralimetinib -0.01 | [2] 0.017 | [3] -0.018 | [5] 0.027 | [6] 0.063 | [7] -0.006 | [8] 0.122

STAU1 isoform 3 (UniProt O95793)
inactive: ibrutinib -0.094 | [3] 0.028 | [4] 0.012 | [6] -0.064

SIN3B (UniProt O75182)
inactive: [4] 0.19 | [6] 1.04

SNAP23 isoform 2 (UniProt O00161)
inactive: [1] -0.045 | ralimetinib -0.071 | [2] 0.095 | [3] -0.029 | [4] 0.306 | [7] 0.027 | [8] 0.028

SLC25A36 (UniProt Q96CQ1)
inactive: [1] -0.012 | ralimetinib 0.142 | [2] -0.048 | [3] 0.1 | [4] 0.044 | [5] -0.16 | [6] 0.011 | [7] 0.027 | [8] 0.013

SLC40A1 (UniProt Q9NP59)
inactive: [1] -0.028 | ralimetinib -0.037 | [2] -0.096 | [3] 0.042 | [4] -0.017 | [5] 0.049 | [6] -0.034 | [7] 0.041 | [8] -0.055

SLC41A1 (UniProt Q8IVJ1)
Sequence of UniProt Q8IVJ1 (Q8IVJ1 whole entry, looked up): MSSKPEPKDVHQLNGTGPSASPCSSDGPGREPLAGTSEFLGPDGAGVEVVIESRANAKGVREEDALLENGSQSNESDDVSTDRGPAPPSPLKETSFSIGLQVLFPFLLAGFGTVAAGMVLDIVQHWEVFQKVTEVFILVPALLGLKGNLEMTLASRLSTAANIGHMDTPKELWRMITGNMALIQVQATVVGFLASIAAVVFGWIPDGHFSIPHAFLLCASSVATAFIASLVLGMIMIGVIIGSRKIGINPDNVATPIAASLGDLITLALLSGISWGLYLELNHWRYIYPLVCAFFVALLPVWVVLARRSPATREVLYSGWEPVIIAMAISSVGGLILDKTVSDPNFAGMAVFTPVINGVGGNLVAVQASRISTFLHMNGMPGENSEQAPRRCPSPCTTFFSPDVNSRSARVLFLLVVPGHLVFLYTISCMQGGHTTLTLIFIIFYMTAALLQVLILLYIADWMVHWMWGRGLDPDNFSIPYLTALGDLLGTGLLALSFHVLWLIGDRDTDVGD
inactive: [1] 0.007 | ralimetinib -0.003 | [2] 0.112 | [3] -0.037 | [4] -0.023 | [6] -0.081 | [7] 0.09 | [8] 0.041

STAR (UniProt P49675)
inactive: ralimetinib -0.139 | [2] 0.02 | [3] 0.073 | [4] -0.027 | [5] -0.052 | [6] -0.049 | [7] -0.039

STK38L (UniProt Q9Y2H1)
inactive: ralimetinib -0.069 | [2] 0.021 | [3] -0.019 | [4] -0.024 | [5] -0.019 | [6] 0 | [7] 0.056

SPPL2A (UniProt Q8TCT8)
Sequence of UniProt Q8TCT8 (Q8TCT8 whole entry, looked up): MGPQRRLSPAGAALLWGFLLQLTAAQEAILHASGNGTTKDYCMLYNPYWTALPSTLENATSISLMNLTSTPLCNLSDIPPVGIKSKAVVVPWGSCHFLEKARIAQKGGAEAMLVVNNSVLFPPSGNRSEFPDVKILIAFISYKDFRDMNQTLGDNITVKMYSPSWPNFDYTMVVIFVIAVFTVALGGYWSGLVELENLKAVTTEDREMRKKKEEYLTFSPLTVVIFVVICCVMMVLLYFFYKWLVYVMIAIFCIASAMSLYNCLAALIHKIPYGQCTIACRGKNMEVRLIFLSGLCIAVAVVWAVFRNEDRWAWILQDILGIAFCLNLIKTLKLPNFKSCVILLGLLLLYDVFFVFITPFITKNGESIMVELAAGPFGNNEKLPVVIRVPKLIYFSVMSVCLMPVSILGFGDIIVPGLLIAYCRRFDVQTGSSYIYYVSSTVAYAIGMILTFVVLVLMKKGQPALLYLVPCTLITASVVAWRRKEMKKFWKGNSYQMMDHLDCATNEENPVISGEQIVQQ
inactive: ibrutinib -0.081 | [1] 0.154 | ralimetinib -0.152 | [2] -0.219 | [3] 0.004 | [6] 0.138 | [7] 0.091 | [8] -0.008

SNRPD2 (UniProt K7EJB5)
inactive: [1] -0.004 | ralimetinib 0.142 | [2] -0.075 | [3] 0.014 | [4] 0.052 | [5] -0.022 | [6] -0.011 | [7] 0.069 | [8] -0.01

TAOK2 (UniProt Q9UL54)
inactive: ibrutinib -0.009 | [1] 0.151 | ralimetinib -0.035 | [2] -0.033 | [4] -0.072 | [5] -0.053 | [6] -0.037 | [7] -0.044 | [8] 0.024

TAF11 (UniProt Q15544)
inactive: [1] -0.013 | ralimetinib 0.027 | [2] 0.008 | [4] 0.015 | [5] 0.115 | [6] 0.052 | [7] 0.072 | [8] -0.114

SPAG1 (UniProt Q07617)
inactive: ibrutinib 0.034 | [1] 0.282 | ralimetinib -0.017 | [2] -0.17 | [6] 0.15 | [7] 0.079 | [8] -0.198

SMARCA4 isoform 4 (UniProt P51532)
inactive: [1] 0.044 | ralimetinib 0.051 | [2] -0.022 | [3] -0.337 | [4] 0.093 | [5] -0.018 | [6] -0.107 | [7] 0.192 | [8] 0.041

SRC isoform 2 (UniProt P12931)
Sequence of UniProt P12931 (P12931 whole entry, looked up): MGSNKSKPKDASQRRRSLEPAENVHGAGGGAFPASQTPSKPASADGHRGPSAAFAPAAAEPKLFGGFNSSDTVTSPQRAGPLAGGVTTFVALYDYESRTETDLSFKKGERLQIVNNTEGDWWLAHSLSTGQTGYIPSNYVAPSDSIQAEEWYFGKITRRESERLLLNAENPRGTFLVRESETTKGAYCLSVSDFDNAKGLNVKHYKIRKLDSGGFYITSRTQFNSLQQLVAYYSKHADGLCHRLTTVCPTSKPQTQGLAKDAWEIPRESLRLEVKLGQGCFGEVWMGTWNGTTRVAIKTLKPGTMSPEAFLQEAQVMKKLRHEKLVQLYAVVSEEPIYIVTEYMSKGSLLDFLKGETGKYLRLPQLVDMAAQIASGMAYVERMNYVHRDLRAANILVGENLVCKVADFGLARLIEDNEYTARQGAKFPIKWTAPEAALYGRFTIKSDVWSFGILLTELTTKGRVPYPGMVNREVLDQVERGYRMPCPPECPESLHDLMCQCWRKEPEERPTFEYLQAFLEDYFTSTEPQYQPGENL
inactive: [1] -0.061 | ralimetinib -0.035 | [2] 0.075 | [3] 0.052 | [5] 0.07 | [7] 0.042 | [8] 0

SMPD2 (UniProt O60906)
Sequence of UniProt O60906 (O60906 whole entry, looked up): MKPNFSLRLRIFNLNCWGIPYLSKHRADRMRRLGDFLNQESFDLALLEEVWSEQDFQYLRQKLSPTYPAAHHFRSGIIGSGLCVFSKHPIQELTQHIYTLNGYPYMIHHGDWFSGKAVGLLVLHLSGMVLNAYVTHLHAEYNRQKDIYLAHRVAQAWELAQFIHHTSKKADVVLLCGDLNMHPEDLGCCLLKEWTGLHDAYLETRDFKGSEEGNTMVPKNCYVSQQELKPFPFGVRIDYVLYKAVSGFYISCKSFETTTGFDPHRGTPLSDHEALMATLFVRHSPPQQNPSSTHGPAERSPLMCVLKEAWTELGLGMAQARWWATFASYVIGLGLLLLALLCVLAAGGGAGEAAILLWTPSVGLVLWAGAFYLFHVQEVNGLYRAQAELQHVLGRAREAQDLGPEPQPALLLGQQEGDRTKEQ
inactive: [1] 0.01 | ralimetinib -0.03 | [2] 0.067 | [3] 0.388 | [5] 0.077 | [7] -0.113 | [8] 0.058

SNIP1 (UniProt Q8TAD8)
inactive: [4] -0.062

STK17A (UniProt Q9UEE5)
inactive: [4] 0.213

SLC22A18 (UniProt Q96BI1)
inactive: ibrutinib 0.099 | [1] -0.047 | [3] 0.049 | [6] 0.02 | [8] 0.011

SLU7 (UniProt O95391)
inactive: ibrutinib -0.084 | ralimetinib -0.013 | [2] -0.018 | [3] 0.045 | [4] -0.029 | [5] -0.015 | [6] 0 | [7] -0.031

SKP2 (UniProt Q13309)
inactive: [1] -0.137 | ralimetinib 0.137 | [2] 0.045 | [3] 0.058 | [4] -0.041 | [5] 0.023 | [6] -0.097 | [7] -0.015
active: [8] -0.576

SHB (UniProt Q15464)
inactive: [1] -0.023 | ralimetinib 0.023 | [2] -0.025 | [3] -0.009 | [5] -0.01 | [6] 0.023 | [7] -0.012 | [8] 0.05

SNAPC2 (UniProt Q13487)
inactive: ibrutinib 0.092 | ralimetinib 0.002 | [2] -0.029 | [3] -0.032 | [4] -0.073 | [5] -0.071 | [6] -0.008 | [7] 0.011

TAF1B (UniProt Q53T94)
inactive: ibrutinib -0.156 | [1] 0.095 | ralimetinib 0.043 | [2] -0.112 | [4] 0.419 | [5] -0.101 | [6] 0.032 | [7] 0.006 | [8] 0.138

STK26 isoform 3 (UniProt Q9P289)
inactive: [5] -0.157 | [6] -0.146

STK17B (UniProt O94768)
Sequence of UniProt O94768 (O94768 whole entry, looked up): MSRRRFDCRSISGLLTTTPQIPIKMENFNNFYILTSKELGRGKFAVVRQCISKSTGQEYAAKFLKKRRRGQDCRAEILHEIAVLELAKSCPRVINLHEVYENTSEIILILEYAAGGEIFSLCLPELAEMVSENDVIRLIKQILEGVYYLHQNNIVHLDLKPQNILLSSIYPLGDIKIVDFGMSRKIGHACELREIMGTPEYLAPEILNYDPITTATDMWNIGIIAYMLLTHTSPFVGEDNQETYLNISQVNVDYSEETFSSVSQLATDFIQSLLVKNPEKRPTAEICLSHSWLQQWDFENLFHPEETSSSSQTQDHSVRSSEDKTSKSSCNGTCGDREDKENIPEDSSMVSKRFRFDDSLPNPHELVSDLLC
inactive: ralimetinib 0.104 | [2] -0.004 | [3] 0.162 | [4] 0.054 | [5] -0.102 | [6] 0.147 | [7] 0.07

SURF2 (UniProt Q15527)
Sequence of UniProt Q15527 (Q15527 whole entry, looked up): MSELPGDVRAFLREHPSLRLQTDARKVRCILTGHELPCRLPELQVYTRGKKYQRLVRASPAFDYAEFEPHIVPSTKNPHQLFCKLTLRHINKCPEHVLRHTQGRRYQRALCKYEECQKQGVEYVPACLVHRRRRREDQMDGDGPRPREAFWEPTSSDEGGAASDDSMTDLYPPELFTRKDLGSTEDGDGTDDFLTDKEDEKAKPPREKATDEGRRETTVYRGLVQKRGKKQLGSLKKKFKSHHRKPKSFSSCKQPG
inactive: ibrutinib 0.001 | [1] -0.019 | ralimetinib -0.147 | [2] -0.038 | [4] 0.103 | [5] 0.018 | [6] 0.026 | [7] 0.031 | [8] -0.02

TAOK2 isoform 2 (UniProt Q9UL54)
inactive: [4] 0.034

SLC35A3 isoform 2 (UniProt Q9Y2D2)
inactive: [1] -0.034 | ralimetinib -0.027 | [2] 0.234 | [3] -0.027 | [4] -0.133 | [6] 0.111 | [7] -0.025 | [8] 0.051

Reference: the supplement of paper PMC10849652
